Measurements as given in PubChem BioAssay.
Activity calls are given as the source filed them. Unless noted, how the calls were made is not given here.

Experiments:
[1] = test system: Wnt5a (protein binding on small-molecule microarray); assay: Wnt5a binders on small-molecule microarray, primary screen, biophysical, 635/667 nm fluorescence (AID 1142); settings: 635 nm fluorescence, higher = more signal;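 further: fluorescence read at 667 nm with signal to noise per printed feature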
[2] = cell viability in Huh7 cells, primary screen, cytotoxicity control for HCV replication inhibitor project, CellTiter-Glo luminescence, basal, 48 h (AID 1143); settings: Huh7 HCV replicon, higher = more signal, called active from +8 up or from −8 down;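 further: Huh7 hepatoma cells carrying a hepatitis C replication reporter with no stimulus; test concentration not given here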
[3] = P. aeruginosa biofilm formation inhibitors, primary screen, PAO1 strain, BacTiter-Glo luminescence, LB-PBS (AID 1144); settings: 12 h, higher = more signal
[4] = CREB reporter modulators without forskolin, primary screen, cell-based, PC12, CRE-LacZ reporter, unstimulated (AID 1145); settings: no forskolin, luminescence, 4.5 h, higher = more signal, called active from +8 up or from −8 down
[5] = CREB reporter modulators under forskolin, primary screen, cell-based, PC12, CRE-LacZ reporter, forskolin-stimulated (AID 1146); settings: luminescence, 4.5 h, higher = more signal, called active from +8 up or from −8 down;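 further: PC12 cells with 6xCRE LacZ reporter stimulated by forskolin 10 µM; beta-galactosidase reporter signal reflecting CREB driven transcription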
[6] = target: Streptavidin (Streptomyces avidinii) (UniProt P22629); assay: streptavidin binders on small-molecule microarray, primary screen, artefact control for SMM compound annotation, biophysical, 635/667 nm fluorescence (AID 1147); settings: streptavidin binding, higher = more signal;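 further: signal reflects streptavidin binding to arrayed compounds as a control protein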
[7] = small-molecule binders of probe aInhba, primary screen, biochemical, small-molecule microarray, 635/667 nm fluorescence (AID 1148); settings: higher = more signal;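 further: score merges 667nm spot fluorescence with signal-to-noise for antibody binding to printed compounds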
Torsin-1A (Homo sapiens) [8] = target: Torsin-1A (Homo sapiens) (UniProt O14656); assay: torsin A binders from cell lysate, primary screen, small-molecule microarray, wild-type, 635/667 nm (AID 1149); settings: COS7 hTOR1A-WT lysate, 635 nm fluorescence, higher = more signal
Torsin-1A (Homo sapiens) [9] = target: Torsin-1A (Homo sapiens) (UniProt O14656); assay: small-molecule binders of mutant TOR1A in lysate, primary screen, cell lysate, small-molecule microarray, COS7 lysate, 635/667 nm fluorescence (AID 1150); settings: COS7 hTOR1A mutant lysate, 635 nm fluorescence, higher = more signal;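 further: score pools 667 nm emission and signal to noise measuring lysate protein binding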
[10] = test system: Sonic hedgehog protein (Shh); assay: small-molecule binders of Shh protein, primary screen, biochemical, small-molecule microarray, 635/667 nm fluorescence (AID 1151); settings: small-molecule microarray binding, 635 nm fluorescence; higher = more signal;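 further: Shh protein binding to compounds spotted on small-molecule microarray slides; score combines spot fluorescence intensity with signal-to-noise across triplicate slides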

Chain of Streptavidin (Streptomyces avidinii) (P22629 whole entry, looked up): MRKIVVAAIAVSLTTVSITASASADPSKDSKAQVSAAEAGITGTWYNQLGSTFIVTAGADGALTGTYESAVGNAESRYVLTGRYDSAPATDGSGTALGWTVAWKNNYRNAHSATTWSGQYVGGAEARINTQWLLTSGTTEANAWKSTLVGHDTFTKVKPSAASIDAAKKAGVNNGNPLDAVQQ
Chain of Torsin-1A (Homo sapiens) (O14656 whole entry, looked up): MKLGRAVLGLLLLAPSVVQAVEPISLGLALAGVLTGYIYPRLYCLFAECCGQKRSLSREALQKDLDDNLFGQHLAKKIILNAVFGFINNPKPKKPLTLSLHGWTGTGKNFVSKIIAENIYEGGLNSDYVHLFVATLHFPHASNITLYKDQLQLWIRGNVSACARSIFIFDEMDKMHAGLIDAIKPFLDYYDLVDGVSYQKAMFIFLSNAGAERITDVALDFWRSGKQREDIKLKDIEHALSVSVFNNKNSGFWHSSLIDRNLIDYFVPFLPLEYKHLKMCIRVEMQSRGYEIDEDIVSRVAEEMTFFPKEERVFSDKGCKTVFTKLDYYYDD

SMILES	composite z-score [1]	z-score [2]	z-score [3]	z-score [4]	z-score [5]	composite z-score [6]	composite z-score [7]	composite z-score (Torsin-1A (Homo sapiens) [8])	composite z-score (Torsin-1A (Homo sapiens) [9])	composite z-score [10]
O=C1C2C=CC(C(O)c3c(F)cccc3Cl)N(Nc3ccccc3F)C2C(=O)N1c1ccccc1 (stereo not given)	0.185	1.04 (inactive)	-0.563 (inactive)	0.243 (inactive)	-0.0389 (inactive)	0.396	0.143	0.0354	0.301	-0.356
CN(C)CCCC[C@@H]1NC(=O)[C@H]2C[C@@H](C(=O)NCCCCCN)[C@@H](c3cccc(OCCO)c3)N2C1=O	0.456	-1.01 (inactive)	0.767 (inactive)	0.155 (inactive)	0.421 (inactive)	1.13	0.495	1.99	2.15	1.28
COCCCNC(=O)[C@@]1(Cc2ccccc2)N=C(c2ccc(OCCCO)cc2)O[C@H]1c1ccccc1CN=[N+]=[N-]	0.419	-3.17 (inactive)	1.55 (inactive)	0.447 (inactive)	-0.929 (inactive)	0.716	0.389	0.544	0.37	-0.0164
CC(c1ccccc1)C(O)C1C=CC2C(=O)N(C)C(=O)C2N1NC(=O)OC(C)(C)C (stereo not given)	0.472	0.834 (inactive)	0.059 (inactive)	0.622 (inactive)	-0.434 (inactive)	2.15	0.19	0.516	1.13	-0.656
CC(C)CCC[C@@H](C)[C@H]1CC[C@@]2(C)C3=C(CC[C@]12C)[C@@]1(C)CC[C@H](OC(=O)c2ccc(C(F)(F)F)nc2)C(C)(C)C1CC3 (stereo not given in full)	0.0419	-0.878 (inactive)	-0.14 (inactive)	0.399 (inactive)	-0.121 (inactive)	0.536	0.0411	0.379	0.347	1.04
C=CC[C@]1(C(N)=O)N=C(c2ccc(OCCCO)cc2)O[C@H]1c1ccccc1	0.555	-1.01 (inactive)	-0.717 (inactive)	0.652 (inactive)	-0.806 (inactive)	0.186	-0.168	2.79	2.33	-0.406
O=C1O[C@@H](c2ccccc2)[C@@H](c2ccccc2)N2[C@@H](c3ccccc3OCCO)[C@]3(C(=O)Nc4ccc(C#CC5(O)CCCCCC5)cc43)[C@@H](C(=O)N3CCN(c4ncccn4)CC3)[C@H]12	0.133	-2.72 (inactive)	0.703 (inactive)	0.209 (inactive)	2.96 (inactive)	0.077	0.0074	0.987	0.808	1.11
COC(=O)[C@]1(Cc2ccccc2)N=C(c2ccc(OCCCO)cc2)O[C@@H]1c1ccccc1N=[N+]=[N-]	0.501	-5.26 (inactive)	-0.441 (inactive)	1.34 (inactive)	-1.47 (inactive)	0.291	-0.0221	-0.0019	0.0366	0.354
C=CC[C@]1(C(N)=O)COC(c2ccc(OCCCO)cc2)=N1	0.469	-1.33 (inactive)	-0.151 (inactive)	0.0359 (inactive)	0.127 (inactive)	-0.266	0.027	1	1.18	0.395
C#CCNCc1ccccc1	-0.0766	-0.0359 (inactive)	1.16 (inactive)	-0.882 (inactive)	0.531 (inactive)	0.202	-0.134	0.335	0.442	0.442
COc1cc(CO)cc(I)c1O[C@H]1C=C(C(=O)NCCO)C[C@@H](N(C(=O)c2cc3ccccc3oc2=O)C2CCCCCC2)[C@@H]1O	0.021	-2.46 (inactive)	-0.269 (inactive)	-0.153 (inactive)	-0.94 (inactive)	0.0378	-0.157	-0.113	0.347	1.33
COC(=O)[C@@]1(Cc2ccc(OC)cc2)[C@H]2c3cc(C(=O)N4CCCC4)n(CCSCCO)c3C[C@H]2CN1C(=O)c1ccccc1	0.631	-0.974 (inactive)	0.58 (inactive)	1.34 (inactive)	1.82 (inactive)	0.532	0.257	0.396	1.45	-0.623
COc1ccc(-c2cc3c(c(Cc4ccccc4)n2)[Si](C(C)C)(C(C)C)OC3)cn1	-0.153	-1.03 (inactive)	0.2 (inactive)	-0.141 (inactive)	0.877 (inactive)	-0.32	-0.215	-0.0113	-0.729	-0.093
C=CCN1Cc2ccccc2[C@@H]2OC(c3ccc(OCCCO)cc3)=N[C@]2(CCS(=O)(=O)c2ccccc2)C1=O	1.02	-2.93 (inactive)	-0.491 (inactive)	2.65 (inactive)	-0.821 (inactive)	0.316	0.122	0.625	0.969	1.77
CN(C)CCCCNC(=O)[C@@H]1C[C@@H]2C(=O)N[C@@H](CCCCN)C(=O)N2[C@@H]1c1ccc(O)cc1	0.0291	-0.151 (inactive)	-0.0779 (inactive)	0.281 (inactive)	-0.773 (inactive)	0.98	-0.0403	0.584	0.435	1.23
CC(=O)Nc1cc(Br)ccc1C(=O)NCc1ccccc1	-0.0375	-0.798 (inactive)	0.0338 (inactive)	-0.348 (inactive)	-1.14 (inactive)	0.725	-0.0963	-0.0164	-0.0323	-0.24
CCCC(=O)N(CCc1c[nH]c2ccccc12)[C@@H]1CC(C(=O)NCCO)=C[C@H](Oc2c(I)cc(CO)cc2OC)[C@H]1O	-0.0727	-0.0737 (inactive)	-0.396 (inactive)	0.486 (inactive)	-0.887 (inactive)	-0.268	-0.128	-0.24	0.0165	-0.251
CC1CC/C=C\[C@H]2OC34C=CCN(Cc5ccccc5)C(=O)[C@H]3N(C(C)CO)C(=O)[C@@H]4C2C(=O)O1 (stereo not given in full)	-0.125	0.0111 (inactive)	0.647 (inactive)	1.68 (inactive)	-0.0203 (inactive)	-0.556	-0.0822	-0.859	-0.119	0.473
C=CCN1C(=O)[C@]2(O[C@H](CCO)[C@@H]([Si](C)(C)c3ccc(OC)cc3)[C@@H]2C)c2cc(N(C=O)c3ccccc3)ccc21	-0.223	-7.67 (inactive)	-0.2 (inactive)	32.2 (active)	-3.14 (inactive)	0.0699	-0.082	-0.376	0.0507	0.572
NCCCCCNC(=O)[C@H]1C[C@H]2C(=O)N[C@@H](Cc3ccccc3)C(=O)N2[C@H]1c1cccc(OCCO)c1	-0.0768	-0.535 (inactive)	-0.2 (inactive)	1.49 (inactive)	-0.389 (inactive)	0.951	0.205	0.5	0.71	0.102
CCCC=C(CCC)[C@@H](NC(=O)OCC(C)C)c1ccccc1	1.33	-3.28 (inactive)	0.173 (inactive)	0.766 (inactive)	1.43 (inactive)	0.576	0.613	0.0387	-0.0475	0.661
CCN(CC)c1ccc(N2CC=CC34O[C@@H]5/C=C\CCC(C)OC(=O)C5[C@H]3C(=O)N(CCCCCO)[C@@H]4C2=O)cc1 (stereo not given in full)	-0.408	0.16 (inactive)	1.24 (inactive)	1.16 (inactive)	-0.418 (inactive)	-1.1	-0.016	-1.47	-1.59	-0.0874
CCCNC(=O)[C@@]1(Sc2ccc(C)cc2)CC(=O)N(Cc2ccccc2C(F)(F)F)[C@@H]1c1ccc(CO)cc1I	0.168	-4.54 (inactive)	-0.376 (inactive)	-0.231 (inactive)	-0.0562 (inactive)	1.17	-0.0405	1.26	1.47	1.88
CC(C)Cc1ccc(CN2CC[C@@H](N)C2)cc1	-0.544	-3.26 (inactive)	-1.53 (inactive)	-0.688 (inactive)	1.52 (inactive)	-1.27	-0.0357	-1.79	-0.677	-0.0963
C=C(CCCC)/C(=C/C[C@H](OC(=O)c1ccncc1)c1ccc(OCCO)cc1)c1cc(C(=O)OC)ccc1OC	0.355	-4.81 (inactive)	0.282 (inactive)	5.11 (inactive)	-0.366 (inactive)	0.0399	0.0104	0.404	0.102	1.96
O=C1C2C=CC(C(O)C=Cc3ccc([N+](=O)[O-])cc3)N(Nc3ccccc3F)C2C(=O)N1c1ccccc1 (stereo not given)	0.265	-0.071 (inactive)	0.0113 (inactive)	-0.424 (inactive)	-0.156 (inactive)	1.77	0.095	0.422	0.31	-0.0025
C=C(C(=O)CC[C@H](OC(C)=O)c1ccccc1OCCO)C(C)C	-0.138	-8.56 (active)	-0.679 (inactive)	9.01 (active)	-0.422 (inactive)	-0.455	-0.188	0.229	-0.752	2.19
COCCOC(=O)N1C(=O)[C@@]2(c3cc(C#CC4=CCCCC4)ccc31)[C@H](C(N)=O)[C@H]1C(=O)O[C@H](c3ccccc3)[C@H](c3ccccc3)N1[C@@H]2c1ccc(O)cc1	0.838	-4.06 (inactive)	-1.29 (inactive)	-0.931 (inactive)	-0.438 (inactive)	1.14	-0.0736	1.03	0.931	1.08
